# Reference: PubChem BioAssay
# Results filed as inconclusive are left out. For part of these data: Entries with a potency or affinity are not part of this list. Some of the results follow. The source made the active and inactive calls.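 How the source made its calls, unless noted: active means fitted half-maximal concentration within 10 nM to 100 µM, steepness 0.5 to 2, significant signal drop, low assay interference; inactive means the rest.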
# Columns and labels:
# [1] = target: Cell division control protein 42 homolog (Homo sapiens) (UniProt P60953); assay: inhibition of fluorescent GTP binding to constitutively active Cdc42 – biochemical, multiplex bead flow cytometry, Bodipy-FL-GTP, dose response (AID 1333;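 active means fitted half-maximal concentration within the tested dose range, moderate curve steepness, a statistically real signal drop, and little compound fluorescence or tag-binding interference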)
# Sequence of Cell division control protein 42 homolog (Homo sapiens) (P60953 whole entry, looked up): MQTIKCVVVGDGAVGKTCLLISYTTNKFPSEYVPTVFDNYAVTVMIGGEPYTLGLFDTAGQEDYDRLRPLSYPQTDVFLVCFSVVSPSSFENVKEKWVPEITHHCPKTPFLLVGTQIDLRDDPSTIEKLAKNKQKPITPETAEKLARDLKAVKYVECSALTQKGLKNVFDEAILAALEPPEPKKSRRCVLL
# [2] = target: Cell division control protein 42 homolog (Homo sapiens) (UniProt P60953); assay: inhibition of fluorescent GTP binding to wildtype Cdc42 – biochemical, multiplex bead flow cytometry, Bodipy-FL-GTP, dose response (AID 1334;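 active means fitted half-maximal concentration within the tested range, moderate curve steepness, significant signal drop, and little compound fluorescence or bead-linkage interference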); settings: bead-based flow cytometry, Bodipy-FL-GTP binding to GST-Cdc42; at 100 µM (top of the series) unless noted
# [3] = target: GTPase HRas (Homo sapiens) (UniProt P01112); assay: Ras wt fluorescent GTP loading blockade – biochemical, wildtype, multiplex bead flow cytometry, dose response (AID 1335); settings: bead-based flow cytometry, Bodipy-GTP binding to GST-Ras; at 100 µM (top of the series) unless noted
# Sequence of GTPase HRas (Homo sapiens) (P01112 whole entry, looked up): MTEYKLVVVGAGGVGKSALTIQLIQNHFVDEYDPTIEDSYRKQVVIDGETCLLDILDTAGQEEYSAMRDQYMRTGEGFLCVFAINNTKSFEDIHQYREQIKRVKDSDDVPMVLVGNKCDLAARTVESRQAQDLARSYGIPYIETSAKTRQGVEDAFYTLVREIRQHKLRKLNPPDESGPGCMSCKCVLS
# [4] = system: Ras-related protein Rab-7a (dog), GTP binding; assay: blockers of fluorescent GTP binding to Rab7 – biochemical, wildtype, multiplex bead flow cytometry, dose response (AID 1336; call rule not given here)
# [5] = target: Ras-related C3 botulinum toxin substrate 1 (Homo sapiens) (UniProt P63000); assay: inhibition of wildtype Rac1 nucleotide loading – biochemical, multiplex bead flow cytometry, dose response (AID 1340;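 active means dose curve with midpoint inside tested range, moderate steepness, plateau gap beyond fit error, low compound glow and bead-link interference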); settings: GST-Rac1 beads, Bodipy-FL-GTP binding; at 100 µM (top of the series) unless noted
# [6] = target: GTPase HRas (Homo sapiens) (UniProt P01112); assay: blockade of GTP loading onto mutant Ras – biochemical, activated mutant, multiplex bead flow cytometry, dose response (AID 1341;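 active means dose-response curve with midpoint inside the tested range, moderate steepness, significant amplitude and little compound fluorescence or bead-attachment interference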;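 further: GST-tagged constitutively activated Ras mutant immobilized on beads and multiplexed with other GTPases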)
# [7] = target: Regulator of G-protein signaling 16 (Homo sapiens) (UniProt O15492); assay: small molecules altering RGS protein interactions with GNAO1 – biochemical, multiplexed beads, flow cytometry, RGS4/7/8/16/19, primary screen (AID 1504); settings: multiplexed bead flow cytometry, measured here: RGS16 interaction, at 10 µM;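 further: fluorescently labeled Galpha-o bound to GDP with aluminium fluoride binding biotinylated RGS beads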
# [8] = target: Regulator of G-protein signaling 19 (Homo sapiens) (UniProt P49795); assay: as above; settings: multiplexed bead flow cytometry, measured here: RGS19 interaction, at 10 µM
# [9] = target: Regulator of G-protein signaling 7 (Homo sapiens) (UniProt P49802); assay: as above; settings: multiplexed bead flow cytometry, measured here: RGS7 interaction, at 10 µM
# [10] = target: Regulator of G-protein signaling 8 (Homo sapiens) (UniProt P57771); assay: as above; settings: multiplexed bead flow cytometry, measured here: RGS8 interaction, at 10 µM
# [11] = interference with biotin-avidin bead interaction – biochemical, flow cytometry, bead-based, counter-screen for RGS protein interaction modulators (AID 1783;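 active means inhibition above 50%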;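 further: median green fluorescence of gated singlet beads compared with DMSO control wells; 0% = DMSO wells and 100% = complete loss of bead fluorescence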); settings: streptavidin beads, fluorescein-biotin binding; at 10 µM, stronger effect = higher value
# [12] = target: Guanine nucleotide-binding protein G(o) subunit alpha (Homo sapiens) (UniProt P09471); assay: retest of RGS8-Galphao interaction hits – biochemical, multiplexed bead flow cytometry, single concentration, confirmation (AID 1836; in the data active means binding response below about 72% or above about 130%; inactive means in between;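 further: Galphao activated as GDP AlF4 complex before binding bead RGS8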); settings: bead-based flow cytometry RGS8-Galphao binding, fluorescence; at 10 µM; actives lie on both sides
# Sequence of Guanine nucleotide-binding protein G(o) subunit alpha (Homo sapiens) (P09471 whole entry, looked up): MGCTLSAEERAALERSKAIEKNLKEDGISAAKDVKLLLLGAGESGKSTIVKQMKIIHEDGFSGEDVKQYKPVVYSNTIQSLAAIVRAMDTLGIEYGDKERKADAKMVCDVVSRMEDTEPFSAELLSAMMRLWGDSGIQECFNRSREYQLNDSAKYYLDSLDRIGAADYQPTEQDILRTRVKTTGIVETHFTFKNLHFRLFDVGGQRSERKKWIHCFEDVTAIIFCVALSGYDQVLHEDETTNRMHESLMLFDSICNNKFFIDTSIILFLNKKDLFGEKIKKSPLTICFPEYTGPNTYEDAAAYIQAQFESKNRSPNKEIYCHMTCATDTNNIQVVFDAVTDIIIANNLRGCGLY
# [13] = target: Guanine nucleotide-binding protein G(o) subunit alpha (Homo sapiens) (UniProt P09471); assay: retest of RGS7-Galphao interaction hits – biochemical, multiplexed bead flow cytometry, single concentration, confirmation (AID 1837; in the data active means response below about 75% or above about 130%; inactive means in between;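 further: fluorescent Galphao activated with GDP and aluminum fluoride binding bead-coupled RGS7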); settings: bead-based flow cytometry RGS7-Galphao binding; at 10 µM; actives lie on both sides
# [14] = target: Regulator of G-protein signaling 16 (Homo sapiens) + Guanine nucleotide-binding protein G(o) subunit alpha (Homo sapiens) (UniProt O15492+P09471); assay: RGS16 and Galphao interaction regulators – biochemical, single concentration, multiplexed bead flow cytometry, confirmation (AID 1838; in the data active means response below about 74% or above about 130%; inactive means in between;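 further: Galphao activated as the GDP aluminium fluoride complex binding bead-coupled RGS16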); settings: bead-based flow cytometry, at 10 µM, actives lie on both sides
# [15] = target: Guanine nucleotide-binding protein G(o) subunit alpha (Homo sapiens) (UniProt P09471); assay: RGS4 and Galphao interaction regulators – biochemical, single concentration, multiplexed bead flow cytometry, confirmation (AID 1840; in the data active means binding response below about 74% or above about 130%; inactive means in between); settings: at 10 µM, actives lie on both sides
# [16] = target: Guanine nucleotide-binding protein G(o) subunit alpha (Homo sapiens) + Regulator of G-protein signaling 19 (Homo sapiens) (UniProt P09471+P49795); assay: RGS19 interaction with Gαo, hit retest – biochemical, single point, multiplexed bead flow cytometry, confirmation (AID 1841; in the data active means response below about 50% or above about 160%; inactive means in between;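 further: 100% = no compound control and 0% = blank background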); settings: bead-based flow cytometry RGS19-Galphao binding; at 10 µM; actives lie on both sides
# Sequence of Guanine nucleotide-binding protein G(o) subunit alpha (Homo sapiens) + Regulator of G-protein signaling 19 (Homo sapiens) (P09471 whole entry, looked up): as above
# Sequence of Guanine nucleotide-binding protein G(o) subunit alpha (Homo sapiens) + Regulator of G-protein signaling 19 (Homo sapiens) (P49795 whole entry, looked up): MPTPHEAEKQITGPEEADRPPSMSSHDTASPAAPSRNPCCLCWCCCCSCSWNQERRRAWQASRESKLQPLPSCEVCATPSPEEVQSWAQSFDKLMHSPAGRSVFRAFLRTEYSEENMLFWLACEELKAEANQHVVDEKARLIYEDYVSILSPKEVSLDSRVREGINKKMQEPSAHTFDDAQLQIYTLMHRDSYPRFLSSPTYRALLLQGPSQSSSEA
# [17] = rapamycin-like changes in RPL19A-GFP expression – cell-based, S. cerevisiae, multiplex flow cytometry, primary screen (AID 1862; in the data active means percent of DMSO control GFP below about 86%;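 further: lower values mimic rapamycin by blocking the RPL19A rise seen in DMSO cells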); settings: S. cerevisiae RPL19A-GFP strain, flow cytometry fluorescence, 3 h; at 10 µM; stronger effect = lower value
# [18] = TOR pathway GLN3 branch reporter MEP2-GFP changes – S. cerevisiae, multiplex flow cytometry, primary screen (AID 1867;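 active means GFP response, as percent of the DMSO control, above the screen-wide mean plus 3 SD, about 139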;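 further: median GFP channel fluorescence of barcode-gated MEP2-GFP cells measured by flow cytometry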); settings: S. cerevisiae MEP2-GFP strain, 3 h, at 10 µM, stronger effect = higher value, 100% means same as DMSO wells
# [19] = TOR pathway RTG branch CIT2 reporter changes – S. cerevisiae, GFP fusion, multiplex flow cytometry, primary screen (AID 1870;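 active means percent response above a set limit, the screen-wide mean plus 3 SD, cut at about 130% in these data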;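 further: barcoded CIT2-GFP strain pooled with four other GFP strains with rapamycin as positive control; median GFP fluorescence per well over plate mean of DMSO wells so 100% = DMSO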); settings: S. cerevisiae CIT2-GFP expression, 3 h, at 10 µM, stronger effect = higher value
# [20] = TOR pathway LAP4-GFP level changes – S. cerevisiae, multiplex flow cytometry, primary screen (AID 1873;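 active means GFP signal, as percent of the solvent control, above the screen mean plus 3 SD, about 149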); settings: S. cerevisiae LAP4-GFP expression, 3 h, at 10 µM, stronger effect = higher value
# [21] = yeast AGP1-GFP level changes, GLN3 branch – cell-based, multiplex flow cytometry, S. cerevisiae, primary screen (AID 1887;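 active means GFP signal above the screen-wide mean plus 3 SD, that is over about 124.5% of the solvent control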;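 further: AGP1-GFP fusion strain of S. cerevisiae within a five-strain barcoded multiplex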); settings: 3 h, at 10 µM, stronger effect = higher value
# [22] = reduced mouse 2C T cell binding to pMHC/ICAM-1 vesicles – MLPCN validation set, flow cytometry, LFA-1/ICAM-1 modulator project, pilot screen (AID 2523;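 active means response below a set limit, under 55% cells CD8-positive and vesicle-bound, and CD8 cells' 90th-percentile brightness under 279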;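 on vesicle binding response: mean PE anti-B7-1 fluorescence of CD8+ cells relative to row control; 100% = QL9-loaded vesicles with DMSO vehicle in the same plate row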); settings: 2C mouse CD8+ T cells, at 7 µM, stronger effect = lower value; double positive events: measured here: CD8+/vesicle+ event percentage
# [23] = target: Integrin beta-1 (Homo sapiens) + Integrin alpha-4 (Homo sapiens) (UniProt P13612+P05556); assay: alpha4beta1 integrin LIBS antibody binding reduction – U937 cells, HUTS-21 mAb, flow cytometry, validation set, VLA-4 allosteric modulator project, pilot screen (AID 2674;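 active means inhibition above 50%, about 3 SD of the validation set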;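 further: antibody binding induced by the VLA-4 ligand LDV present at three times its Kd; 0% = LDV ligand with antibody and no compound and 100% = antibody without LDV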); settings: HUTS-21 LIBS mAb binding, at 6.7 µM, stronger effect = higher value, binding induced by LDV ligand
# Sequence of Integrin beta-1 (Homo sapiens) + Integrin alpha-4 (Homo sapiens) (P05556 whole entry, looked up): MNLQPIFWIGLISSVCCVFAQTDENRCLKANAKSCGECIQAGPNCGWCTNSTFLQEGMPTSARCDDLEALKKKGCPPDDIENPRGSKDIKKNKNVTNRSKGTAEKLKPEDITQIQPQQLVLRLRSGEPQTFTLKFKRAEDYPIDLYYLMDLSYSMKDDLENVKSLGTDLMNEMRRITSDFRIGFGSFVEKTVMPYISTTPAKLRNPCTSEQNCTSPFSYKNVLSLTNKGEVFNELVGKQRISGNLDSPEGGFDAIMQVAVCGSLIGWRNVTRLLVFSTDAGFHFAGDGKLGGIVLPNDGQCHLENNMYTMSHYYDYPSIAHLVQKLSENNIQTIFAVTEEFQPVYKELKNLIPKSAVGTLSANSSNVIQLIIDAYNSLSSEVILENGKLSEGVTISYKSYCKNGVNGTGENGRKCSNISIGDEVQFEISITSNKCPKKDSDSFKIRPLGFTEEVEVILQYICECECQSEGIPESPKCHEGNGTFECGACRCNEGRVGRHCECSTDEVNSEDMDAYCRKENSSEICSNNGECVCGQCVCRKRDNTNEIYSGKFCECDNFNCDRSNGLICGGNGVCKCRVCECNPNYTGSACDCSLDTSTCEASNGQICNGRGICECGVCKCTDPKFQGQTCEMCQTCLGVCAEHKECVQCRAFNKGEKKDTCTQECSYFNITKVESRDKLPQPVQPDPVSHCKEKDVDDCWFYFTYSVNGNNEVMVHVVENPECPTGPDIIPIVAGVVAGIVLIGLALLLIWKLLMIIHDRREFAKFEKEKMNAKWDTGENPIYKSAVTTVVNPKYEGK
# Sequence of Integrin beta-1 (Homo sapiens) + Integrin alpha-4 (Homo sapiens) (P13612 whole entry, looked up): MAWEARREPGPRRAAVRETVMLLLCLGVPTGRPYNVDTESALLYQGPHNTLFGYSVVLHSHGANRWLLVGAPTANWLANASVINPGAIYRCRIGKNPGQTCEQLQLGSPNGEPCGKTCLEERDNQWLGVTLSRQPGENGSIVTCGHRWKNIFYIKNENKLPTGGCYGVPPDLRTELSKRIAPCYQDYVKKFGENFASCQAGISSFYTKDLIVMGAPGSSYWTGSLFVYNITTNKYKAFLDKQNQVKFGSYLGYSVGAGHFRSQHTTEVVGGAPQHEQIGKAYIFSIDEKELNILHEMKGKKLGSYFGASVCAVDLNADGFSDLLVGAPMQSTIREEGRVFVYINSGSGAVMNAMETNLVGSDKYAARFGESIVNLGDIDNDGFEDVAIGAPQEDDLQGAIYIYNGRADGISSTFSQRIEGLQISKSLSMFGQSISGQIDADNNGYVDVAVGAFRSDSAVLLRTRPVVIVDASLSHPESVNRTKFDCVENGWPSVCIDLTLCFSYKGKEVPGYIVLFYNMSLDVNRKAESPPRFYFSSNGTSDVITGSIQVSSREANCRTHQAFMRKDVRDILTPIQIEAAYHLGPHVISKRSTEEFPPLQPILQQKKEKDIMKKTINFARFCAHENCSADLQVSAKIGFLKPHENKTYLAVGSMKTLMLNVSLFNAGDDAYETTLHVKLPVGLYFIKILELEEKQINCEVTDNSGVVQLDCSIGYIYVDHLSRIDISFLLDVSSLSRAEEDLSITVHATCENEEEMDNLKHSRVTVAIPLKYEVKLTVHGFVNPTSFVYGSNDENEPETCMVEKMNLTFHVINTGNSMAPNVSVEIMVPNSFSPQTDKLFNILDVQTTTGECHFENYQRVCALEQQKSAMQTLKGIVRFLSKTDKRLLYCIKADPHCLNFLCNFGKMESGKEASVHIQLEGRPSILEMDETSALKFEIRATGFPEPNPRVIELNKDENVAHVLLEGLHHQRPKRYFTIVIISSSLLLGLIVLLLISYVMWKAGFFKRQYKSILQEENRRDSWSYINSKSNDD
# [24] = calorie-restriction mimetic ROS inhibitors, yeast – validation compound set, pilot screen (AID 2706;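 active means superoxide response below 65% of plate, a cut near 3 SD across the whole screen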;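 further: yeast exposed to compound for one week at 30 degrees C before staining; 100% = mean of all compound wells on the same plate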); settings: S. cerevisiae aging, superoxide DHE fluorescence; at 10 µM; stronger effect = lower value
# [25] = target: Beta-adrenergic receptor kinase 1 (Homo sapiens) (UniProt P25098); assay: GRK2 binders displacing RNA aptamer, biochemical, validation, human GRK2, bead flow cytometry (AID 488806;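 active means aptamer binding inhibition above 30%, about 3 SD of noise from non-fluorescent compounds; inactive means inhibition at or below 30%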); settings: bead-bound GRK2, FAM-aptamer displacement, at 10 µM, stronger effect = higher value
# Sequence of Beta-adrenergic receptor kinase 1 (Homo sapiens) (P25098 whole entry, looked up): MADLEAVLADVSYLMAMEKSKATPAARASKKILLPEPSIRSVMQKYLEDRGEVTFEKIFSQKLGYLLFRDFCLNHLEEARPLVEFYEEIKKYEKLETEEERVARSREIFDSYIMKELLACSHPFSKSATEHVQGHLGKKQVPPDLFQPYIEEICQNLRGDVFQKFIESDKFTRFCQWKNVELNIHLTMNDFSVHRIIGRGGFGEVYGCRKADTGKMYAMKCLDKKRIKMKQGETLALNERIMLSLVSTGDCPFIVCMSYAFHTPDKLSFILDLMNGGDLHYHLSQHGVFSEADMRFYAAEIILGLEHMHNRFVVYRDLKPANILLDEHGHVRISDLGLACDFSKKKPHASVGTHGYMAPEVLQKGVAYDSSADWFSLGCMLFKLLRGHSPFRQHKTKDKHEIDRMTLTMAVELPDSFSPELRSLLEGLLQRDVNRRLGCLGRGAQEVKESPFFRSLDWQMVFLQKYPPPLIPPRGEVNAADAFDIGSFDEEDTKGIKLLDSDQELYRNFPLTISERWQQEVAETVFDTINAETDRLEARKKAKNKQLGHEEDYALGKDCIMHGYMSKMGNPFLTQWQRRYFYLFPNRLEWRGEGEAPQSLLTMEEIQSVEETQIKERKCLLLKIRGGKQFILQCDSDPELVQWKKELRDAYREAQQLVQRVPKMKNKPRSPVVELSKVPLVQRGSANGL
# [26] = target: Beta-2 adrenergic receptor (Homo sapiens) (UniProt P07550); assay: agonist-induced loss of surface beta2AR – cell-based, FAP fluorogen, flow cytometry, validation set, pilot screen (AID 504459;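 active means percent response above 42, roughly 3 SD of non-fluorescent test compounds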;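 further: agonist-driven loss of surface beta2AR via internalization measured by FAP dye flow cytometry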); settings: Am2.2-beta2AR cells, at 10 µM, stronger effect = higher value
# Sequence of Beta-2 adrenergic receptor (Homo sapiens) (P07550 whole entry, looked up): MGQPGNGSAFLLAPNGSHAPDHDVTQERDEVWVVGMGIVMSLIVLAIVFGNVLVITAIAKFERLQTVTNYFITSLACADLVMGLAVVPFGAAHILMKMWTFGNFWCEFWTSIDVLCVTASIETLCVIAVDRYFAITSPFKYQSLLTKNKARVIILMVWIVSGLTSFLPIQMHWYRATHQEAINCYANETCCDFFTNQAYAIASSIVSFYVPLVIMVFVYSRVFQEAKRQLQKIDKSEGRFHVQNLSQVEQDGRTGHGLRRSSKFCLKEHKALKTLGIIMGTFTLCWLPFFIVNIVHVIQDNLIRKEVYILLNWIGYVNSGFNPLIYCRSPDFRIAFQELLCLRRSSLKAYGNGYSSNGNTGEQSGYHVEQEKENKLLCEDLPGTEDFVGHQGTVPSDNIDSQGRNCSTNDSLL
# [27] = target: AP-2 complex subunit beta (Homo sapiens) (UniProt P63010); assay: beta-arrestin/AP2 interaction blockers – biochemical, validation set, GST-AP2 beads, flow cytometry, pilot screen (AID 504541;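 active means inhibition above 54%, about 3 SD of non-fluorescent compounds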;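 further: AP2 carries R879A mutation and is captured from E. coli lysate; bead-bound FITC arrestin peptide fluorescence measuring arrestin peptide binding to AP2; 0% = DMSO wells and 100% = excess unlabeled arrestin peptide control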); settings: FITC arrestin peptide, at 10 µM, stronger effect = higher value, AP2 beta2 appendage fragment, R879A mutant
# [28] = cytosolic pH regulators acting via V-ATPase – S. cerevisiae, pHLuorin, HTS validation (AID 504600; in the data active means response above about 15%;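 further: plate controls were DMSO for no effect and reference compound for full effect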); settings: V-ATPase proton transport, at 10 µM, stronger effect = higher value
# [29] = system: anti-desmoglein-3 scFv antibody binding to human DSG3; assay: blockers of pathogenic pemphigus antibody–desmoglein-3 binding – biochemical, validation compound set, bead-based, flow cytometry, pilot screen (AID 588368;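 active means binding below the plate cutoff, the plate median minus 3 SD, with a reading above zero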;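 further: signal is the median channel fluorescence of bead-bound GFP antibody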); settings: Protein G beads, DSG3-Fc, scFv-GFP binding, at 10 µM, stronger effect = lower value
# [30] = Nile Red efflux blockade in pump-expressing yeast – validation compound set, multiplex, phenotypic, pilot screen (AID 588506;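 active means efflux inhibition above 0.42, the validation set average plus 4 SD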;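 further: Nile Red retained in cells so higher fluorescence means more efflux inhibition; 0 = negative control wells and 1 = enniatin B 25 µM full block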); settings: S. cerevisiae pump-expressing triplex, Nile Red efflux flow cytometry; at 10 µM; stronger effect = higher value; the pumps come from Candida albicans
# [31] = target: ATP-binding cassette sub-family B member 6 (Homo sapiens) (UniProt Q9NP58); assay: blockers of ABCB6-driven porphyrin uptake – K562-ABCB6 cells, flow cytometry, validation set, pilot screen (AID 588550;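 active means inhibition above the screen-wide mean plus 3 SD, about 51%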;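 further: 0% = DMSO wells and 100% = benzethonium chloride 70 µM positive control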); settings: K562-ABCB6 porphyrin accumulation, 1 h, at 10 µM, stronger effect = higher value
# Sequence of ATP-binding cassette sub-family B member 6 (Homo sapiens) (Q9NP58 whole entry, looked up): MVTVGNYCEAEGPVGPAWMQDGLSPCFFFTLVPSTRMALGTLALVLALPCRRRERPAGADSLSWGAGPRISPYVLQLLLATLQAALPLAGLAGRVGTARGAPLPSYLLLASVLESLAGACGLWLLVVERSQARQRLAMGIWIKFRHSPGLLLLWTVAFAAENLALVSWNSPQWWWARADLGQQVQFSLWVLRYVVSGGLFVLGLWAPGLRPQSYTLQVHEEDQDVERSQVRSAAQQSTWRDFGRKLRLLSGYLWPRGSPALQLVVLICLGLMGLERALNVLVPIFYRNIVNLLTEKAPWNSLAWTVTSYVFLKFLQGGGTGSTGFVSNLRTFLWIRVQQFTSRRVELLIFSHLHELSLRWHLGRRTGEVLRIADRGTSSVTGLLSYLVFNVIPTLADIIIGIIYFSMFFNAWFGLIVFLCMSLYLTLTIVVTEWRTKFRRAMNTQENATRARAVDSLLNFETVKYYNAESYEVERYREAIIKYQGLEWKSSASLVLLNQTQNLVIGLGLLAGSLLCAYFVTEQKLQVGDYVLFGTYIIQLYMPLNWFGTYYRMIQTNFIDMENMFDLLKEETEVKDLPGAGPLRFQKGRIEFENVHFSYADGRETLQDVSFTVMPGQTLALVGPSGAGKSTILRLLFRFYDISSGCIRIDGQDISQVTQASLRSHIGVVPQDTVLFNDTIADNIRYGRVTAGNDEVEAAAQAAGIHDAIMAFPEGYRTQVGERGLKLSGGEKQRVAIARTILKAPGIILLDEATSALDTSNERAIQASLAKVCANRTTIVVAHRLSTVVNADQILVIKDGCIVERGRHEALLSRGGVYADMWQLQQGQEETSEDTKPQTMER
# [32] = AML differentiation inducers, ER-HoxA9 marrow cells – cell-based, GFP/MAC1 double positive, flow cytometry, validation set, primary screen (AID 588685;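 active means differentiation response of at least 50%, scaled between solvent and reference control, from cells with both markers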;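 further: compound exposure lasts four days before antibody staining and flow analysis; 0% = DMSO wells and 100% = 5 µM fulvestrant positive control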); settings: stronger effect = higher value, normalized: vehicle 0, fulvestrant 100
smiles,measurement,setting,value
O=C(COC(=O)/C=C/c1cccs1)Nc1ccc2ccccc2c1,outcome,[1],inactive
same,"fluorescence, percent of control (lower = inhibition)",[2],43.2%
same,"GTP binding, percent of control",[3],58.6%
same,outcome,[4],inactive
same,"GTP binding signal, raw median fluorescence (lower = inhibition) (MCF (arbitrary fluorescence units))",[5],183
same,outcome,[6],inactive
O=C(OCC1O[C@@H](OC(=O)c2cc(O)c(O)c(O)c2)[C@@H](OC(=O)c2cc(O)c(O)c(O)c2)[C@@H](OC(=O)c2cc(O)c(O)c(O)c2)[C@@H]1OC(=O)c1cc(O)c(O)c(O)c1)c1cc(O)c(O)c(O)c1 (stereo not given in full),outcome,[1],inactive
same,"fluorescence, percent of control (lower = inhibition)",[2],21.1%
same,"GTP binding, percent of control",[3],58.6%
same,outcome,[4],inactive
same,"GTP binding signal, raw median fluorescence (lower = inhibition) (MCF (arbitrary fluorescence units))",[5],145
same,outcome,[6],inactive
same,RGS16–Galpha-o binding response,[7],51.1%
same,RGS19–Galpha-o binding response,[8],-410%
same,RGS7–Galpha-o binding response,[9],20.5%
same,RGS8–Galpha-o binding response,[10],46.9%
same,inhibition,[11],-1.9% (inactive)
same,binding response (% of control),[12],35.2% (active)
same,response (percent of control binding),[13],-10.3% (active)
same,response (% of control binding),[14],29.8% (active)
same,binding response (% of control),[15],-1.02% (active)
same,response (percent of control binding),[16],46.8% [inhibitor] (active)
O=C(O)c1ccccc1OCCOc1ccccc1,outcome,[1],inactive
same,"fluorescence, percent of control (lower = inhibition)",[2],82.8%
same,"GTP binding, percent of control",[3],81.1%
same,outcome,[4],inactive
same,"GTP binding signal, raw median fluorescence (lower = inhibition) (MCF (arbitrary fluorescence units))",[5],297
same,outcome,[6],inactive
same,percent of DMSO control GFP,[17],93.4% (inactive)
same,GFP response vs DMSO,[18],98.8% (inactive)
same,percent response of DMSO control,[19],83.1% (inactive)
same,GFP response vs DMSO,[20],129% (inactive)
same,"GFP response, % of DMSO",[21],77.1% (inactive)
same,double positive events,[22],66%
same,vesicle binding response,[22],133% (inactive)
same,inhibition,[23],2.55% (inactive)
same,superoxide response (% of plate),[24],43.5% (active)
same,aptamer binding inhibition,[25],2% (inactive)
same,response,[26],32.2% (inactive)
same,inhibition,[27],52.1% (inactive)
same,response,[28],-1.15% (inactive)
same,binding (% of control),[29],96% (inactive)
same,efflux inhibition (fraction of control),[30],0.74 (active)
same,inhibition,[31],8% (inactive)
same,differentiation response,[32],34.6% (inactive)
